Drawing on PubChem BioAssay (EPA / NIEHS), this text covers AC50 and outcome for 18 molecules.

Inconclusive results are not listed. Calls of active or inactive are those of the source. How the source made its calls: active means hit-call score of the fitted dose curve at least 0.9, where 1 is the maximum; inconclusive means response in the unintended direction; inactive means score below 0.9.

Experiment [1] is described as follows: ACEA_AR_antagonist_AUC_viability: ACEA Biosciences xCELLigence Real-Time Cell Analysis on Androgen Receptor Antagonism for Viability (AID 2283776).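 Further: 22Rv1 human prostate cancer cells growing on impedance electrode plates; area under impedance growth curve at 80 h after dosing as viability; hits lower the growth signal relative to DMSO meaning cytotoxicity.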 The procedure, abridged:
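22Rv1 prostate cells, continuous dosing up to 100 uM final (0.5% DMSO max), duplicate plates. Growth measured by impedance; AUC at 80 h, loss of signal vs DMSO.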

Experiment [2] is described as follows: ACEA_ER_AUC_viability: ACEA Biosciences xCELLigence Real-Time Cell Analysis on Estrogen Receptor Agonism for Viability (AID 2283782).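 Further: continuous compound exposure with impedance area under curve over 80 h; hit means loss of impedance signal meaning reduced cell growth or viability.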 The procedure, abridged:
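T-47D; phenol red-free RPMI1640 + 10% CS-FBS; 8 conc., 1:4 serial, max 100 uM final, ≤0.5% DMSO; n = 2; continuous exposure; impedance monitored to 80 h post-dose; AUC vs DMSO.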

Experiment [3] has as its target AR (gene 367) (UniProt P10275). The experiment in a line: ACEA_AR_antagonist_80hr: ACEA Biosciences xCELLigence Real-Time Cell Analysis on Androgen Receptor Antagonism for Proliferation (AID 2283787).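 Further: 22Rv1 human prostate cancer cells with growth followed by electrical impedance; hits lower the impedance growth signal relative to DMSO.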 The procedure, abridged: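 Growth-kinetic antagonist readout in 22Rv1 cells, taken 80 h after continuous compound exposure. Activity fitted as signal loss relative to DMSO negative control.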

Experiment [4] in a line: STM_H9_NormalizedViability: Cytotoxicity Assessment at 120 hours in the Stemina devTOX quickPredict H9 human embryonic stem cell (hESC)-based Assay (AID 2283784). Put shortly: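 Pluripotent H9 hESCs were exposed, with chemical and media replaced every 24 h. Viability was read by CellTiter-Fluor fluorescence, background-corrected and normalized to the 0.1% DMSO neutral control per plate. Loss of signal was fitted.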

For experiment [5], the target named is AR (gene 367) (UniProt P10275). The experiment can be described thus: ACEA_AR_agonist_80hr: ACEA Biosciences xCELLigence Real-Time Cell Analysis on Androgen Receptor Agonism for Proliferation (AID 2283783).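 Further: hits increase impedance growth signal above DMSO baseline.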 Put shortly: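 Androgen-driven proliferation in 22Rv1 cells is tracked as electrical impedance, taken 80 h after continuous exposure to compound (eight concentrations, 1:4 steps, maximum 100 uM final). Activity is fitted in the positive direction with DMSO as baseline.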
AR (gene 367), sequence (P10275 whole entry, looked up): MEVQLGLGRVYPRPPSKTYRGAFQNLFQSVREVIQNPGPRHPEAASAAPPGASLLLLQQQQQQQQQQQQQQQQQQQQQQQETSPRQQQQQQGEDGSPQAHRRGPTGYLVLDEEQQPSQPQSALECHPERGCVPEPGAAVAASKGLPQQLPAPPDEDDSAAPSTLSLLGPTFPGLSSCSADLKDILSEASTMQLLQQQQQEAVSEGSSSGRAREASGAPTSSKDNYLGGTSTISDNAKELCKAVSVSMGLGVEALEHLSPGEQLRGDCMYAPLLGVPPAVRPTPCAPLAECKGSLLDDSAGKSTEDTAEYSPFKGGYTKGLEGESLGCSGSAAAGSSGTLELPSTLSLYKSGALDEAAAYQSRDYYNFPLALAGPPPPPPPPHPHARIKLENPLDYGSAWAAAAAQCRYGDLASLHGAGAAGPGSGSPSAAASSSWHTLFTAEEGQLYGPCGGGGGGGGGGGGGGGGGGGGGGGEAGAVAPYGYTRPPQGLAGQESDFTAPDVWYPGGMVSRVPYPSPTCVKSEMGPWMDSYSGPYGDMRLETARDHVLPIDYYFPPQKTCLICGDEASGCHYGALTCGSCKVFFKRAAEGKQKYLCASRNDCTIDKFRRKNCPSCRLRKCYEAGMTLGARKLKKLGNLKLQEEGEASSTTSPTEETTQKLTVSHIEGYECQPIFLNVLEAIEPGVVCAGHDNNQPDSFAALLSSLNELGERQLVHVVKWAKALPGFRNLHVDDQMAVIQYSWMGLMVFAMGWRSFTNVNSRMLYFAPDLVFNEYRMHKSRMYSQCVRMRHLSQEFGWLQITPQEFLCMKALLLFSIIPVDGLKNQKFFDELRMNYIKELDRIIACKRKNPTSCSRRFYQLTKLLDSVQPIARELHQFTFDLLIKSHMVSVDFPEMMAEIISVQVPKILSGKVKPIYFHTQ

As usually defined, the AC50 is the concentration giving half of the maximal activity seen. For `COc1cc(-c2nc(NC(=O)c3cc4cc(C)cc(C)c4n3CC(=O)O)sc2CCC2CCCCC2)c(OC)cc1Cl`, the values for the AC50 (in experiment [1]; in experiment [2]; with AR (gene 367) [3]) were 9.23 µM (active), 11.4 µM (active) and 11.6 µM (active), respectively.
With `CC1=C(/C=C/C(C)=C/C=C/C(C)=C/CO)C(C)(C)CCC1`, the AC50 in experiment [1] is 79.8 µM (active). In addition, the call in experiment [2] and in experiment [4] was inactive.
Consider `COc1cc(/C=C/C(=O)CC(=O)/C=C/c2ccc(O)c(OC)c2)ccc1O`, for which the AC50 in experiment [1] was 23.2 µM (active); with AR (gene 367) [3], 25.9 µM (active). Moreover, the molecule was classed as inactive (in experiment [2]; with AR (gene 367) [5]).
On to `CC(=O)OC/C=C(\C)CCC=C(C)C`, for which the molecule was classed as inactive in experiment [1] and in experiment [2].
As for `Cc1cccc(C)c1O`, the result (in experiment [1]; in experiment [2]; with AR (gene 367) [5]) was inactive.
For `Nc1ccccc1N`, the AC50 in experiment [1] was 24.2 µM (active); in experiment [4] it was 2.01 µM (active). The outcome in experiment [2] was inactive.
As to `CN[C@H]1CC[C@@H](c2ccc(Cl)c(Cl)c2)c2ccc(S(N)(=O)=O)cc21`, the AC50 is 15.7 µM (active) in experiment [1], 10.9 µM (active) in experiment [2] and 13.1 µM (active) with AR (gene 367) [3].
Regarding `Cc1nc(-c2ccc3c(c2)CCN(CCC2CCC(NC(=O)/C=C/c4ccc(F)cc4)CC2)CC3)no1` (stereo not given), the results for the AC50 (in experiment [1]; with AR (gene 367) [3]) were 16.8 µM (active) and 23.2 µM (active), respectively. For the same molecule, the result in experiment [2] and in experiment [4] was inactive.
As for `CCOc1ccc2c(c1)C(C)=CC(C)(C)N2`, the AC50 in experiment [1] is 89.5 µM (active); with AR (gene 367) [3], 72.2 µM (active). In addition, the outcome (in experiment [2]; with AR (gene 367) [5]) was inactive.
For the molecule `Cc1oc(-c2ccccc2)nc1CCOc1cccc2c1ccn2CCC(=O)O`, the AC50 in experiment [1] was 65.7 µM (active). Further, the molecule was classed as inactive in experiment [2] and in experiment [4].
Take `COc1ccc(C)cc1N`: the call (in experiment [1]; in experiment [2]; with AR (gene 367) [3]) was inactive.
Consider `CNCc1cc(F)ccc1Oc1ccc(Cl)c(Cl)c1`, for which the AC50 is 67.4 µM (active) in experiment [1] and 29.9 µM (active) in experiment [2].
In the case of `FC(F)(F)C(F)(F)C(F)(F)C(F)(F)C(F)(F)C(F)(F)CCI`, the result in experiment [1] and in experiment [2] was inactive.
Take `CNC(=O)[C@H]1O[C@@H](n2cnc3c(NCc4cc(Cl)ccc4OCc4cc(C)no4)ncnc32)[C@H](O)[C@@H]1N`: the molecule was called inactive (in experiment [1]; in experiment [2]; with AR (gene 367) [3]).
With `CCCCCCC(=O)OCC`, the outcome in experiment [1] and in experiment [2] was inactive.
As for `COc1cccc2c1C(=O)c1c(O)c3c(c(O)c1C2=O)C[C@@](O)(C(=O)CO)C[C@@H]3O[C@H]1C[C@H](N)[C@H](O)[C@H](C)O1`, the AC50 in experiment [1] is 0.0588 µM (active). Besides, the molecule was called inactive in experiment [2].
As for `CCNc1cccc(C)c1`, the call in experiment [1] and in experiment [2] was inactive.
With `Oc1ccc2c(c1)OC[C@@H](N1CCC(O)(c3ccc(F)cc3)CC1)[C@H]2O`, the result in experiment [1] and in experiment [2] was inactive.
